In PubChem BioAssay:

Assay: Plasmodium falciparum growth inhibition, primary screen, strain 3D7, DAPI fluorescence, 100 nL (AID 1184);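 further: parasites grown inside human red blood cells in medium with human serum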
Settings: P. falciparum 3D7 growth, 3 d, higher = more signal
COCCCNC(=O)[C@@H]1c2ccccc2C(=O)N(Cc2ccccc2Cl)[C@H]1c1ccc(CO)cc1 showed a z-score of 0.652. C=C(CCCC)/C(=C/C[C@@H](OC(C)=O)c1ccc(OCCO)cc1)c1cnc2ccccc2c1 gave a z-score of -3. With COc1ccc(CCNC(=O)[C@@]2(Sc3ccc(C)cc3)CC(=O)N(C(C)C)[C@@H]2c2ccc(CO)cc2I)cc1 the z-score was -1.01. With CCCC[C@@H]1C[C@H]1[C@@H](NC(=O)c1cccs1)c1ccc(-c2ccccc2)cc1 the z-score was 0.0576. CN(C)CCCCCCNC(=O)[C@H]1C[C@H]2C(=O)N[C@@H](CCCCN)C(=O)N2[C@H]1c1cccc(OCCO)c1 gave a z-score of 1.05. For C=C(C)[C@@H]1CC=C(C(O)C2C=CC3C(=O)N(c4ccccc4)C(=O)C3N2Nc2ccccc2)CC1 (some centres not stated), the z-score was 0.759. In the case of COCCOC(=O)N1C(=O)[C@@]2(c3cc(C#CCC(C(=O)OC)C(=O)OC)ccc31)[C@H](c1ccccc1OCCO)N1[C@H](c3ccccc3)[C@H](c3ccccc3)OC(=O)[C@H]1[C@@H]2C(=O)NC[C@H](O)c1ccccc1, the z-score is reported as -2.31.
